In PubChem BioAssay (EPA / NIEHS) one finds outcome and AC50 data, which are given here for seven compounds.

Experiment [1] can be described thus: APR_HepG2_CellCycleArrest_24hr: Apredica 24-hour HepG2 Assay for Cell Cycle Arrest (AID 2282905).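 Also: cell cycle arrest scored as ratio of 2N to 4N nuclear DNA content.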 The conditions noted are these: imaging, actives raise or lower the signal. In short, it runs like this:
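Cell cycle arrest is scored from nuclear DNA content measured by high-content imaging of Hoechst 33342-stained HepG2 cells following 24-hour treatment at ten concentrations up to 200 uM, with DMSO as baseline.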

A short description of experiment [2]: APR_HepG2_StressKinase_1hr: Apredica 1-hour HepG2 Assay for Stress Kinase (AID 2282906). The conditions noted are these: HepG2 stress kinase (phospho-c-Jun) imaging, actives raise or lower the signal. In short, it runs like this:
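HepG2 cells dosed 0.39-200 uM (0.5% DMSO) for 1 h, then formaldehyde-fixed. Stress kinase read by phospho-c-Jun immunofluorescence using high-content imaging; bidirectional fit vs DMSO.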

Experiment [3] can be described thus: APR_HepG2_NuclearSize_24hr: Apredica 24-hour HepG2 Assay for Nuclear Size (AID 2282907). As to conditions: high-content imaging, actives raise or lower the signal. The method in brief:
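Compounds in DMSO (final 0.5%) were added to human HepG2 hepatoma cells at ten concentrations up to 200 uM for 24 hr. Fixed nuclei were stained with Hoechst 33342, and nuclear diameter was quantified from automated images.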

Experiment [4] can be described thus: APR_HepG2_CellLoss_24hr: Apredica 24-hour HepG2 Assay for Cell Loss (AID 2282908). As to conditions: high-content imaging. In short, it runs like this: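 Cell number is quantified by fluorescence imaging of Hoechst 33342-stained nuclei following dosing at 0.39–200 uM in 0.5% DMSO. Curves are fitted in both directions from the DMSO baseline.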
A short description of experiment [5]: APR_HepG2_MicrotubuleCSK_24hr: Apredica 24-hour HepG2 Assay for Microtubule CSK Stabilty (AID 2282909). As to conditions: HepG2 microtubule cytoskeleton imaging, actives raise or lower the signal. The method in brief: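 Steps: dose HepG2 for 24 h (0.39–200 uM, 0.5% DMSO); fix 30 min in 3.7% formaldehyde at room temperature; permeabilize; stain alpha-tubulin 60 min; image microtubule cytoskeleton at 20x. Signal change fitted in both directions relative to DMSO.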

Experiment [6] in a line: APR_HepG2_MitoticArrest_24hr: Apredica 24-hour HepG2 Assay for Mitotic Arrest (AID 2282910). The conditions noted are these: high-content imaging, actives raise or lower the signal. The method in brief:
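HepG2 human liver cells were exposed to compounds at 0.39–200 uM (10 concentrations, duplicate) in 0.5% v/v DMSO for 24 hr, then fixed and immunostained for phospho-histone H3 with Hoechst 33342. Mitotic arrest came from HCS fluorescent imaging, fitted bidirectionally against DMSO.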

Experiment [7] can be described thus: APR_HepG2_MitoMembPot_24hr: Apredica 24-hour HepG2 Assay for Mitochondrial Membrane Potential (AID 2282911). As to conditions: imaging, actives raise or lower the signal. In short, it runs like this: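 HepG2 human liver cells were exposed 24 hr to compounds at 0.39–200 uM (final DMSO 0.5% v/v) in duplicate. MitoTracker Red CMXRos (250 nM, 30 min) was loaded before formaldehyde fixation; fluorescence was imaged by ArrayScan HCS and fitted bidirectionally versus DMSO.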

The nature of experiment [8]: APR_HepG2_MitoMass_24hr: Apredica 24-hour HepG2 Assay for Mitochondrial Mass (AID 2282912). As to conditions: high-content imaging, actives raise or lower the signal. In short, it runs like this:
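The liver line HepG2 was dosed in duplicate across a 0.39–200 uM series, with final DMSO held at 0.5% v/v, and harvested at 24 hr. High-content imaging measured mitochondrial dye staining.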

Experiment [9] can be described thus: APR_HepG2_p53Act_24hr: Apredica 24-hour HepG2 Assay for p53 Activation (AID 2282913).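 Also: p53 protein immunofluorescence averaged per cell in HepG2 with Hoechst nuclei.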 As to conditions: high-content imaging, actives raise or lower the signal. The method in brief: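 HepG2 cells exposed 24 hr to compounds at 0.39–200 uM (10 concentrations, duplicate), final DMSO 0.5% v/v. After formaldehyde fixation and Triton permeabilization, p53 was immunolabeled (sheep anti-p53, Cy5 secondary) with Hoechst 33342 nuclear counterstain, then imaged by high-content fluorescence microscopy.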

The nature of experiment [10]: APR_HepG2_CellCycleArrest_72hr: Apredica 72-hour HepG2 Assay for Cell Cycle Arrest (AID 2282914). As to conditions: high-content imaging, actives raise or lower the signal. In short, it runs like this:
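HepG2 cells were exposed to compounds at 0.39–200 uM (0.5% v/v DMSO final, duplicates) for 72 hr, fixed in 3.7% formaldehyde, permeabilized and stained with Hoechst 33342. Nuclear DNA content was quantified by high-content imaging; gain or loss of signal was fitted bidirectionally against DMSO.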

Experiment [11] is described as follows: APR_HepG2_CellLoss_72hr: Apredica 72-hour HepG2 Assay for Cell Loss (AID 2282915). The conditions noted are these: high-content imaging. In short, it runs like this: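 HepG2 cells were exposed for 72 hr to compounds at 0.39–200 uM (ten concentrations, duplicate) in 0.5% v/v final DMSO. Nuclei were stained with Hoechst 33342 after 3.7% formaldehyde fixation, imaged at 20x, and counted; fits bidirectional versus DMSO.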

The nature of experiment [12]: APR_HepG2_P-H2AX_72hr: Apredica 72-hour HepG2 Assay for H2AX Phosphorylation (AID 2282916).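 Also: phospho-histone H2A.x immunostain intensity per cell marking DNA damage.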 The conditions noted are these: imaging, actives raise or lower the signal. In short, it runs like this: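 Following 72 hr treatment with 0.39–200 uM compound, HepG2 cells were formaldehyde-fixed, permeabilized and stained for phospho-H2A.x; signal was measured by high-content imaging and fitted bidirectionally against DMSO controls.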

Experiment [13] is described as follows: APR_HepG2_MitoticArrest_72hr: Apredica 72-hour HepG2 Assay for Mitotic Arrest (AID 2282918). The conditions noted are these: high-content imaging, actives raise or lower the signal. The method in brief:
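HepG2 cells were exposed for 72 hr to compound at 0.39–200 uM (10 concentrations, duplicate) in 0.5% v/v DMSO, fixed in 3.7% formaldehyde, immunostained for phospho-histone H3 with Hoechst 33342 and imaged by high-content fluorescence; bidirectional fits versus DMSO.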

Experiment [14] in a line: APR_HepG2_MicrotubuleCSK_72hr: Apredica 72-hour HepG2 Assay for Microtubule CSK Stabilty (AID 2282919). The conditions noted are these: HepG2 microtubule cytoskeleton, high-content imaging, actives raise or lower the signal. In short, it runs like this: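 HepG2 human liver cells were dosed for 72 h at ten concentrations from 0.39 to 200 uM in duplicate (0.5% v/v DMSO final). Fixed, permeabilized cells were immunostained for alpha-tubulin (Cy5) with a Hoechst counterstain and imaged at 20x.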

Experiment [15] can be described thus: APR_HepG2_P-H2AX_24hr: Apredica 24-hour HepG2 Assay for H2AX Phosphorylation (AID 2282920). As to conditions: high-content imaging, actives raise or lower the signal. In short, it runs like this: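 HepG2 human liver cells were exposed for 24 hr to compounds at 0.39–200 uM in duplicate, with 0.5% v/v DMSO final. Fixed cells were immunostained for phospho-histone H2A.x plus Hoechst 33342, imaged by HCS fluorescence, and fitted bidirectionally against DMSO.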

A short description of experiment [16]: APR_HepG2_StressKinase_72hr: Apredica 72-hour HepG2 Assay for Stress Kinase (AID 2282921). As to conditions: HepG2 stress kinase (phospho-c-Jun) imaging, actives raise or lower the signal. The method in brief: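 Fluorescence intensity of Cy3-tagged anti-phospho-c-Jun antibody, quantified per cell from Hoechst-defined nuclei across six images per well, served as the read-out following 72 h exposure (0.39–200 uM, 0.5% v/v DMSO).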

A short description of experiment [17]: APR_HepG2_StressKinase_24hr: Apredica 24-hour HepG2 Assay for Stress Kinase (AID 2282922). As to conditions: HepG2 stress kinase (phospho-c-Jun) imaging, actives raise or lower the signal. The method in brief: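 HepG2 cells exposed 24 hr to compound at 0.39–200 uM (10 concentrations, duplicate), 0.5% v/v DMSO final. Fixed in 3.7% formaldehyde, permeabilized with Triton X-100, immunolabeled for phospho-c-Jun with Hoechst 33342; HCS fluorescence imaging, bidirectional fit versus DMSO.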

Experiment [18] in a line: APR_HepG2_p53Act_72hr: Apredica 72-hour HepG2 Assay for p53 Activation (AID 2282923).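 Also: average cellular p53 protein immunofluorescence intensity in HepG2 cells.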 As to conditions: high-content imaging, actives raise or lower the signal. In short, it runs like this:
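HepG2 monolayers receive test compounds in duplicate at ten concentrations (0.39 through 200 uM) for 72 hr. They are then formaldehyde-fixed, antibody-labelled for p53, Hoechst-stained and imaged, with activity fitted bidirectionally versus DMSO.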

Experiment [19] in a line: APR_HepG2_MitoMass_72hr: Apredica 72-hour HepG2 Assay for Mitochondrial Mass (AID 2282924).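 Also: MitoTracker Red CMXRos stain intensity per cell imaged as mitochondrial mass.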 As to conditions: high-content imaging, actives raise or lower the signal. The method in brief: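 HepG2 cells were exposed for 72 hr to compounds at 0.39–200 uM (ten concentrations, duplicate, 0.5% v/v DMSO final). Live cells were stained with 250 nM MitoTracker Red CMXRos for 30 min, then fixed in 3.7% formaldehyde and imaged by HCS fluorescence.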

Experiment [20] is described as follows: APR_HepG2_MitoMembPot_72hr: Apredica 72-hour HepG2 Assay for Mitochondrial Membrane Potential (AID 2282917). As to conditions: imaging, actives raise or lower the signal. In short, it runs like this:
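HepG2 cells exposed 72 h to compounds at 0.39–200 uM (0.5% v/v DMSO, duplicates); MitoTracker Red CMXRos 250 nM loaded 30 min before 3.7% formaldehyde fixation, imaged by HCS fluorescence. Bidirectional fit versus DMSO.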

The source made the active and inactive calls. The calls were made as follows: active = hit-call score of the fitted dose curve at least 0.9, where 1 is the maximum; inactive = score below 0.9.

As a reminder, the AC50 is the concentration giving half of the maximal activity seen. As to `CC1(C)C(C=C(Cl)Cl)C1C(=O)OCc1cccc(Oc2ccccc2)c1` (stereo not given), the outcome in experiment [1], in experiment [2], in experiment [3], in [4], in experiment [5] and in [6] was inactive. For the same compound, the call in experiment [8], in [9], in experiment [12], in experiment [13], in [15] and in experiment [16] was inactive. The compound was classed as inactive in experiment [17], in experiment [18] and in [19]. Besides, the AC50 in [7] is 100 µM (active); in [10] it was 101 µM (active); in experiment [11], 62.3 µM (active); in experiment [14], 100 µM (active).

`COC(=O)c1ccc(I)cc1S(=O)(=O)NC(=O)Nc1nc(C)nc(OC)n1`: the result in experiment [1], in experiment [2], in experiment [3], in experiment [4], in [5] and in experiment [6] was inactive. In addition, the result in experiment [7], in experiment [8], in experiment [9], in experiment [10], in experiment [12] and in experiment [13] was inactive. In addition, the result in [14], in experiment [15], in experiment [16], in experiment [17], in experiment [18] and in [19] was inactive.

For the compound `O=C(O)C1(C(=O)Nc2ccc(Cl)cc2Cl)CC1`, the call in experiment [1], in [2], in experiment [3], in experiment [4], in [5] and in [6] was inactive. The outcome in experiment [7], in [8], in experiment [9], in [10], in experiment [12] and in experiment [13] was inactive. Besides, the call in [14], in [15], in experiment [17], in experiment [18] and in [19] was inactive.

With `CCCCOC(=O)[C@@H](C)Oc1ccc(Oc2ccc(C(F)(F)F)cn2)cc1`, the call in experiment [1], in experiment [2], in experiment [3], in experiment [4], in [6] and in experiment [7] was inactive. Moreover, the outcome in experiment [8], in experiment [9], in [10], in [11], in experiment [12] and in experiment [20] was inactive. In addition, the call in experiment [13], in [14], in experiment [15], in [17], in experiment [18] and in experiment [19] was inactive.

`COC(=O)c1c(Cl)nn(C)c1S(=O)(=O)NC(=O)Nc1nc(OC)cc(OC)n1`: the compound was classed as inactive in [1], in experiment [2], in [3], in experiment [4], in experiment [6] and in experiment [7]. Further, the compound was called inactive in experiment [8], in [9], in experiment [10], in experiment [11], in experiment [12] and in experiment [13]. The result in experiment [14], in [15], in experiment [17], in experiment [18] and in experiment [19] was inactive.

With `CCNc1nc(N)nc(Cl)n1`, the outcome in experiment [1], in [2], in experiment [3], in experiment [4], in experiment [6] and in experiment [7] was inactive. For the same compound, the result in experiment [8], in experiment [9], in experiment [10], in experiment [11], in experiment [12] and in experiment [13] was inactive. Further, the result in experiment [14], in experiment [15], in experiment [17], in [18] and in experiment [19] was inactive.

Regarding `CCCCCCC(C)OC(=O)COc1nc(F)c(Cl)c(N)c1Cl` (stereo not given), the compound was classed as inactive in [1], in experiment [2], in [3], in experiment [4], in experiment [6] and in experiment [7]. Also, the call in experiment [8], in experiment [9], in [10], in experiment [11], in experiment [12] and in experiment [20] was inactive. For the same compound, the call in experiment [13], in [15], in [17], in experiment [18] and in experiment [19] was inactive. Further, the AC50 in experiment [5] was 116 µM (active); in experiment [14] it was 106 µM (active).
